Z-score data for 27 compounds are collected here from PubChem BioAssay.

Each structure is given as a SMILES string. Values without a mark were called inactive.

The experiment in a line: budding yeast growth modifiers under rapamycin – strain BY4716, OD600, 96 h, primary screen (AID 1091). Further: test concentration not given here. The following applies: S. cerevisiae BY4716 + rapamycin, higher = more signal, called active from +8 up or from −8 down.
On to `C=C(/C(=C/C[C@H](OC(C)=O)c1ccccc1OCCO)c1cc(C(=O)OC)ccc1OC)C(C)C`, for which the z-score is -0.376.

Consider `C[N+](C)(C)CCCC[C@@H]1NC(=O)[C@H]2C[C@@H](C(=O)NCCCCCCN)[C@@H](c3ccc(O)cc3)N2C1=O`, for which the z-score was 1.13. Take `COc1ccccc1CN1C(=O)c2ccccc2[C@](Cc2ccccc2I)(C(=O)NCC(F)(F)F)[C@@H]1c1ccc(CO)cc1`: the z-score was 0.0879. Consider `O=C(NCc1ccccc1)[C@@H]1c2ccccc2C(=O)N(Cc2ccccc2C(F)(F)F)[C@H]1c1ccc(CO)cc1`, for which the z-score is -0.0066. Take `COC(=O)[C@H](Cc1ccccc1)N1CC(/C=C/C2CC2)=C[C@H]1[C@H](O)Cc1ccccc1`: the z-score is -0.677.

Regarding `CCOC(=O)C1=CC[C@@H](c2ccc(OCc3ccccc3)c(OC)c2)N(S(=O)(=O)c2ccc(C)cc2)[C@H]1c1ccc(SC)cc1`, the z-score is 1.94.

As to `COc1cccc(/C=C/C=O)c1`, the z-score was -0.144.

On to `CC(=O)NCCCC[C@@H]1NC(=O)[C@H]2C[C@@H](C(=O)NCCCC[N+](C)(C)C)[C@@H](c3cccc(OCCO)c3)N2C1=O`, for which the z-score was -1.92.

As for `O=C1C2C=CC(C(O)c3ccccc3)N(Nc3ccccc3F)C2C(=O)N1c1ccccc1` (configuration not stated), the z-score was 0.285. On to `CCOC(=O)C[C@H]1[C@H](OC(=O)c2ccccc2-c2ccccc2)[C@@H](NC(=O)c2ccc(-c3ccccc3)cc2)c2cc(OCCCO)ccc2N1C(=O)c1ccc2ccccc2n1`, for which the z-score was 0.723. For the compound `CO[C@]12C=C(Br)[C@@H](C[C@@H]1c1cccc(C)c1)[C@@]1(CO1)C2=O`, the z-score was -1.67. With `[N-]=[N+]=Nc1ccccc1[C@@H]1OC(c2ccc(OCCCO)cc2)=N[C@]1(Cc1ccccc1)C(=O)NCC(O)CO` (some centres not stated), the z-score is 1.32.

Regarding `COc1ccc([Si](C)(C)[C@@H]2[C@@H](CCn3cc([C@H](O)c4ccccc4)nn3)O[C@]3(C(=O)N(Cc4ccc(N5CCC5=O)cc4)c4ccccc43)[C@H]2C)cc1`, the z-score is 3.51. Consider `C=CCC(OC(C)=O)[C@@H]1[C@@H](N(Cc2ccc(-c3cccc(C(F)(F)F)c3)o2)C(=O)c2ccc(C)cc2)c2cc(OCCCO)ccc2N1C(=O)c1ccc2ccccc2c1` (some centres not stated), for which the z-score was 0.742. Turning to `C=CCC(OC(C)=O)[C@@H]1[C@@H](N(Cc2cccc3ccccc23)C(=O)Cc2ccc(F)cc2)c2cc(OCCCO)ccc2N1C(=O)c1ccc2ccccc2n1` (some centres not stated), the z-score is -0.342. Take `C[C@H]1NC(=O)[C@@]23C(=O)N[C@@H](Cc4ccccc4)C2[C@H](C)[C@@]2(C)O[C@H]2C3/C=C/C/C=C\CNC(=O)[C@H](Cc2ccccc2)NC1=O` (some centres not stated): the z-score was 0.952. As for `CCCCCCCCCCC(O)C1C=CC2C(=O)N(C)C(=O)C2N1Nc1ccc([N+](=O)[O-])cc1[N+](=O)[O-]` (configuration not stated), the z-score was 1.35. Take `NCCCCCCNC(=O)[C@@H]1C[C@@H]2C(=O)N[C@@H](CCCCN)C(=O)N2[C@@H]1c1cccc(OCCO)c1`: the z-score was 0.487. Take `N#Cc1ccc(C(O)C2C=CC3C(=O)N(c4ccccc4)C(=O)C3N2Nc2ccccc2)cc1` (configuration not stated): the z-score is -0.248. In the case of `CC1=C([C@H](O)CCc2ccccc2)[C@H](CO)[C@@H]2C(=O)N(C)C(=O)[C@@H]2C1`, the z-score was 0.123. With `CCOC(=O)C1=CC[C@@H](c2cccc(Cl)c2)N(S(=O)(=O)c2ccc(C)cc2)C1`, the z-score is 0.311. On to `COCCOC(=O)N1C(=O)[C@@]2(c3cc(C#Cc4ccc(OC)cc4)ccc31)[C@H](C(=O)Nc1nc3ccccc3s1)[C@H]1C(=O)O[C@H](c3ccccc3)[C@H](c3ccccc3)N1[C@@H]2c1ccc(O)cc1`, for which the z-score is 1.16. As for `COc1ccc(C#Cc2ccc3c(c2)[C@]2(C(=O)N3)[C@H](c3ccc(O)cc3)N3[C@H](c4ccccc4)[C@H](c4ccccc4)OC(=O)[C@H]3[C@@H]2C(=O)O)cc1`, the z-score is 0.0572. Consider `CC(C)C[C@@H]1NC(=O)[C@@H]2C[C@H](C(=O)NCCCCCN)[C@H](c3ccc(O)cc3)N2C1=O`, for which the z-score was 0.965.

`CN1C(=O)C2C=CC(C(O)c3ccc(F)cc3)N(Nc3ccccc3)C2C1=O` (configuration not stated): the z-score was 1.97. The result for `CCC[C@@H]1C[C@@]1(CCC)[C@@H](NC(=O)OCc1ccccc1)c1ccc(-c2ccccc2)cc1` reads -0.0091.

Consider `COc1ccc(NC(=O)O[C@H]2[C@H](OC(=O)Nc3ccccc3)[C@H](OC(=O)Nc3ccccc3)[C@@H](OC)O[C@@H]2CO)cc1`, for which the z-score was 3.25.
